Data as given in PubChem BioAssay (Tox21).
Results filed as inconclusive are left out. Active and inactive are the calls of the source. Unless noted, calls come from the whole dose curve; as a rule, active = well fitted curve in the direction sought with a large enough effect in the repeat runs; inconclusive = weak or mixed curves; inactive = no such curve, though single readings can be large; an effect the other way counts as inactive or inconclusive.

Legend:
[1] = target: Aryl hydrocarbon receptor (Homo sapiens) (UniProt P35869); assay: qHTS assay to identify small molecule that activate the aryl hydrocarbon receptor (AhR) signaling pathway (AID 743085); note: nearly all actives have a fitted effect of over 15% in size; note: potency is the fitted concentration of half-maximal effect;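 for activation: HG2L7.5c1 human HepG2 liver cells with stably integrated DRE-driven firefly reporter; series mostly up to about 70 µM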
Procedure, shortened: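 Steps: seed HepG2-AhR-luc cells; allow 5 h at 37C; pin-transfer test compound or vehicle; incubate 24 h at 37C; add viability dye (30 min, 37C) and read fluorescence; add luciferase substrate (30 min, RT) and read luminescence.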

[2] = qHTS assay to identify small molecule that activate the aryl hydrocarbon receptor (AhR) signaling pathway - cell viability counter screen (AID 743086);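 note: HepG2 liver cells carrying the AhR DRE luciferase reporter; series mostly up to about 70 µM; nearly all actives have a fitted effect of over 45% in size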
Procedure, shortened: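 Cytotoxicity counter screen: CellTiter-Fluor signal (30 min, 37 C) in 4000 HepG2 cells/well carrying the DRE-luciferase reporter, following 24 h compound exposure at 37 C.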

[3] = target: Peroxisome proliferator-activated receptor gamma (Homo sapiens) (UniProt P37231); assay: qHTS assay to identify small molecule agonists of the peroxisome proliferator-activated receptor gamma (PPARg) signaling pathway (AID 743094; active = well fitted activation curve with a large enough effect in the signal ratio in the repeat runs, not every such curve was filed as active; the % refers to the signal ratio)
Procedure, shortened: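 Quantitative HTS agonist mode: stable HEK293H line with UAS-beta-lactamase reporter under PPARg control, 17 h compound exposure at 37C, fluorescence after 1 h FRET substrate loading at room temperature.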

[4] = qHTS assay to identify small molecule antagonists of the peroxisome proliferator-activated receptor gamma (PPARg) signaling pathway - cell viability counter screen (AID 743194); conditions: Potency: co-treated with 50 nM rosiglitazone; note: nearly all actives have a fitted effect of over 55% in size
Procedure, shortened: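 Viability was measured as CellTiter-Glo luminescence in GeneBLAzer PPARg UAS-bla HEK293H cells. These cells had been exposed 17 h at 37 C to compounds together with rosiglitazone at 50 nM final, with the beta-lactamase readout taken in the same wells.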

[5] = qHTS assay for small molecule agonists of the antioxidant response element (ARE) signaling pathway (AID 743202; active = well fitted activation curve with a large enough effect in the signal ratio in the repeat runs, not every such curve was filed as active; the % refers to the signal ratio)
Procedure, shortened: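 Quantitative high-throughput format in HepG2 cells bearing an integrated ARE-beta-lactamase reporter. Compound exposure lasted 16 h at 37 C, and fluorescence was read 2 h after adding LiveBLAzer B/G substrate at room temperature.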

[6] = qHTS assay for small molecule activators of the heat shock response signaling pathway - cell viability counter screen (AID 743209); note: nearly all actives have a fitted effect of over 50% in size
Procedure, shortened: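 First, HSE-bla HeLa cells were seeded at 1500 cells/well and kept overnight at 37 C. Next, compounds were pinned in and incubated 5 h. After the FRET substrate step, CellTiter-Glo was added and luminescence read 30 min later.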

[7] = qHTS assay for small molecule activators of the heat shock response signaling pathway (AID 743210; active = well fitted activation curve with a large enough effect in the signal ratio in the repeat runs, with a control signal flat, not every such curve was filed as active; the % refers to the signal ratio;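 note: HeLa cells with beta-lactamase reporter driven by heat shock elements; series mostly up to about 63 µM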)
Procedure, shortened: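 HeLa HSE-bla cells, overnight plating; cpd in DMSO 5 h, 37 C; LiveBLAzer B/G FRET substrate 2.5 h RT; fluorescence intensity read.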

[8] = qHTS assay to identify small molecule antagonists of the peroxisome proliferator-activated receptor delta (PPARd) signaling pathway - cell viability counter screen (AID 743213); note: nearly all actives have a fitted effect of over 50% in size
Procedure, shortened: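 CellTiter-Glo was added to PPARd-bla HEK293H wells following 17 h compound treatment in the presence of 300 nM L165041. Luminescence was recorded after 30 min at room temperature.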

[9] = target: Bile acid receptor (Homo sapiens) (UniProt Q96RI1); assay: qHTS assay to identify small molecule antagonists of the farnesoid-X-receptor (FXR) signaling pathway (AID 743217; active = well fitted inhibition curve with a large enough effect in the signal ratio in the repeat runs, not every such curve was filed as active; the % refers to the signal ratio)
Procedure, shortened: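 Antagonist mode against 50 uM (final) chenodeoxycholic acid stimulation in FXR-bla HEK 293T cells, 16 h at 37 °C. Inhibition detected as reduced beta-lactamase activity via LiveBLAzer B/G FRET fluorescence after 2 h at room temperature.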

[10] = qHTS assay to identify small molecule agonists of the farnesoid-X-receptor (FXR) signaling pathway - cell viability counter screen (AID 743218); note: nearly all actives have a fitted effect of over 45% in size
Procedure, shortened: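 Cytotoxicity counter-screen run in parallel, same wells: FXR-UAS-bla HEK 293T cells dosed 16 h at 37 C, viability read by CellTiter-Glo luminescence after 30 min at room temperature.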

[11] = target: Bile acid receptor (Homo sapiens) (UniProt Q96RI1); assay: qHTS assay to identify small molecule agonists of the farnesoid-X-receptor (FXR) signaling pathway (AID 743220; active = well fitted activation curve with a large enough effect in the signal ratio in the repeat runs, not every such curve was filed as active; the % refers to the signal ratio)
Procedure, shortened: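 Beta-lactamase reporter under UAS control in GeneBLAzer FXR HEK 293T cells (5000/well) measured with LiveBLAzer FRET substrate after 2 h at room temperature. Compound exposure lasted 16 h at 37C.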

[12] = qHTS assay to identify small molecule antagonists of the farnesoid-X-receptor (FXR) signaling pathway - cell viability counter screen (AID 743221; active = well fitted cell-killing curve with a large enough effect in the repeat runs, not every such curve was filed as active; note: nearly all actives have a fitted effect of over 50% in size)
Procedure, shortened: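 Quantitative HTS of the Tox21 10K library run in parallel with the beta-lactamase reporter read. HEK 293T cells carrying a UAS-driven bla reporter got compound and 50 uM CDCA (final) for 16 h; ATP-based luminescence followed.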

[13] = target: Vitamin D3 receptor (Homo sapiens) (UniProt P11473); assay: qHTS assay to identify small molecule agonists of the vitamin D receptor (VDR) signaling pathway (AID 743222; calls by dose curve)
Procedure, shortened: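 Quantitative HTS agonist-mode screen: compounds in DMSO were pin-transferred onto VDR-bla cells and incubated 16 h at 37C, 5% CO2. Reporter activity was detected with LiveBLAzer B/G FRET substrate after 2 h at room temperature.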

[14] = target: Vitamin D3 receptor (Homo sapiens) (UniProt P11473); assay: qHTS assay to identify small molecule antagonists of the vitamin D receptor (VDR) signaling pathway (AID 743223; active = well fitted inhibition curve with a large enough effect in the signal ratio in the repeat runs, not every such curve was filed as active; the % refers to the signal ratio)
Procedure, shortened: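 Fluorescence from LiveBLAzer B/G FRET substrate, read after 2 h at room temperature, reflects beta-lactamase reporter activity in VDR-bla cells treated 16 h at 37C with compounds and agonist 1alpha,25-dihydroxyvitamin D3 (3 nM final).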

[15] = qHTS assay to identify small molecule agonists of the vitamin D receptor (VDR) signaling pathway - cell viability counter screen (AID 743224); note: series mostly up to about 63 µM; nearly all actives have a fitted effect of over 50% in size
Procedure, shortened: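 Viability is measured in the same wells as the VDR-bla reporter assay: after 16 h compound treatment and 2 h substrate loading, CellTiter-Glo is added and luminescence read 30 min later.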

[16] = qHTS assay for small molecule agonists of the antioxidant response element (ARE) signaling pathway - cell viability counter screen (AID 743203; calls by dose curve; note: nearly all actives have a fitted effect of over 55% in size)
Procedure, shortened: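 Seeded at 2,000 cells/well, ARE-bla HepG2 cells were incubated 5 hrs before compound addition. After 16 hrs of treatment at 37C with 5% CO2, CellTiter-Glo reagent was added and luminescence read 30 min later.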

[17] = qHTS assay to identify small molecule agonists of the peroxisome proliferator-activated receptor delta (PPARd) signaling pathway - cell viability counter screen (AID 743211); note: nearly all actives have a fitted effect of over 55% in size
Procedure, shortened: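 Viability of GeneBLAzer PPARd UAS-bla HEK293H cells was assessed after 17 h compound incubation at 37C, using CellTiter-Glo reagent added after the reporter read and luminescence recorded 30 min later.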

[18] = target: Peroxisome proliferator-activated receptor delta (Homo sapiens) (UniProt Q03181); assay: qHTS assay to identify small molecule agonists of the peroxisome proliferator-activated receptor delta (PPARd) signaling pathway (AID 743212; calls by dose curve)
Procedure, shortened: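 HEK293H PPARd-bla cells; 5 h preincubation 37 C/5% CO2; compound (DMSO) 37 C; LiveBLAzer B/G FRET substrate 2 h RT; fluorescence intensity.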

[19] = target: Peroxisome proliferator-activated receptor delta (Homo sapiens) (UniProt Q03181); assay: qHTS assay to identify small molecule antagonists of the peroxisome proliferator-activated receptor delta (PPARd) signaling pathway (AID 743215; active = well fitted inhibition curve with a large enough effect in the signal ratio in the repeat runs, not every such curve was filed as active; the % refers to the signal ratio;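 note: cells stimulated with agonist L165041 at 300 nM final during compound exposure; series mostly up to about 62 µM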)
Procedure, shortened: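 Inhibition of L165041-driven (300 nM final) PPARd signaling is scored in HEK293H UAS-bla cells. Exposure lasts 17 h at 37 C; beta-lactamase activity is then read by FRET substrate fluorescence after 2 h at room temperature.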

[20] = target: Peroxisome proliferator-activated receptor gamma (Homo sapiens) (UniProt P37231); assay: qHTS assay to identify small molecule antagonists of the peroxisome proliferator-activated receptor gamma (PPARg) signaling pathway (AID 743191; calls by dose curve; note: series mostly up to about 63 µM; nearly all actives have a fitted effect of over 30% in size)
Procedure, shortened: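 Beta-lactamase reporter under UAS control in HEK293H PPARg-bla cells; compound treatment 17 h at 37C. Read-out: fluorescence intensity after 1 h room-temperature incubation with LiveBLAzer B/G FRET substrate.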

Measured: Potency

Sequence of Peroxisome proliferator-activated receptor delta (Homo sapiens) (Q03181 whole entry, looked up): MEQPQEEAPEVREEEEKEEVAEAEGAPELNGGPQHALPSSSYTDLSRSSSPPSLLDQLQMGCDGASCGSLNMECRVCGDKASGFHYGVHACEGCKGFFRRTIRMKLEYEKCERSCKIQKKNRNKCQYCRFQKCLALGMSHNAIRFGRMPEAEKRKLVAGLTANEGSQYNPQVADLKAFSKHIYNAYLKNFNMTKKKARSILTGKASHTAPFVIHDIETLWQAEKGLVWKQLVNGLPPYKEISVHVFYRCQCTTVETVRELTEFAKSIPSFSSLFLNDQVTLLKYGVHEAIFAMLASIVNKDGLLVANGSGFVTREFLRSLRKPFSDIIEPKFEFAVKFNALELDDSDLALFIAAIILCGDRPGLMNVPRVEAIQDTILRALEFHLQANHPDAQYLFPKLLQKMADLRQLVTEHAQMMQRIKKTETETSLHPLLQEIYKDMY
Sequence of Peroxisome proliferator-activated receptor gamma (Homo sapiens) (P37231 whole entry, looked up): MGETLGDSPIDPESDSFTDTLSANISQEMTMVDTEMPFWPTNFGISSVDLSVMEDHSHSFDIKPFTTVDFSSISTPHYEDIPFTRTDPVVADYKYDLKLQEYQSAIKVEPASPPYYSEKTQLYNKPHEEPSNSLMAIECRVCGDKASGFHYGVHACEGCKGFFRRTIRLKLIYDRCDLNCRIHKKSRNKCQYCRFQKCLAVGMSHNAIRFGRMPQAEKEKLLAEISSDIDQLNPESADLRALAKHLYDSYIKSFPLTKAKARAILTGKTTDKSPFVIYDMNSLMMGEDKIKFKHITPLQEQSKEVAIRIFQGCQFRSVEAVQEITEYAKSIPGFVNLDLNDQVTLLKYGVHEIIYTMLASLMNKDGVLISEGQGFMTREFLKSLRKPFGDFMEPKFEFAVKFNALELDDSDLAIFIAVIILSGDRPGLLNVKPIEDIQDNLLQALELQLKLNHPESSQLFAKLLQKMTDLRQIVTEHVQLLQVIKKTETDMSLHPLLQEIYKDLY
Sequence of Aryl hydrocarbon receptor (Homo sapiens) (P35869 whole entry, looked up): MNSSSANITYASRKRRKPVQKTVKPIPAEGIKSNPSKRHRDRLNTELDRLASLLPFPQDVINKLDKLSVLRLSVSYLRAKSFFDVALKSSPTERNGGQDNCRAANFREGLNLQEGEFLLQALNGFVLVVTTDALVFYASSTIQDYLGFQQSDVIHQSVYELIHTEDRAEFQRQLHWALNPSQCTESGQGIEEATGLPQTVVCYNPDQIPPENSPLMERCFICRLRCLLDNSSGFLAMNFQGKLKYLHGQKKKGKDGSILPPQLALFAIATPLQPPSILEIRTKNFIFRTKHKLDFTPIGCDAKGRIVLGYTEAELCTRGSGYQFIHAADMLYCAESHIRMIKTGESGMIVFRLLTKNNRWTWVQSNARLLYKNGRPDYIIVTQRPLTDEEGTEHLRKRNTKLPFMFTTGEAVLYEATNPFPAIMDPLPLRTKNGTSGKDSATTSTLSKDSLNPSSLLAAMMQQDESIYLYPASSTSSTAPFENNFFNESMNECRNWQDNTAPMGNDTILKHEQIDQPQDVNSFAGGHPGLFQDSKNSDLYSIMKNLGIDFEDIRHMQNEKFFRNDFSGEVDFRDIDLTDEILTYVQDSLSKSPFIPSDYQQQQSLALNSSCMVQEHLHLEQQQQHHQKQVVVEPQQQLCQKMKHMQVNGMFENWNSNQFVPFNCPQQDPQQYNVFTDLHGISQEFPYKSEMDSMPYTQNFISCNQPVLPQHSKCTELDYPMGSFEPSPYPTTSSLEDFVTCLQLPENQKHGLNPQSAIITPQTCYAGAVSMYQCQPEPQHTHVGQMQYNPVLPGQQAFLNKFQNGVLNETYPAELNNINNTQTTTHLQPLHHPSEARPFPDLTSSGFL
Sequence of Vitamin D3 receptor (Homo sapiens) (P11473 whole entry, looked up): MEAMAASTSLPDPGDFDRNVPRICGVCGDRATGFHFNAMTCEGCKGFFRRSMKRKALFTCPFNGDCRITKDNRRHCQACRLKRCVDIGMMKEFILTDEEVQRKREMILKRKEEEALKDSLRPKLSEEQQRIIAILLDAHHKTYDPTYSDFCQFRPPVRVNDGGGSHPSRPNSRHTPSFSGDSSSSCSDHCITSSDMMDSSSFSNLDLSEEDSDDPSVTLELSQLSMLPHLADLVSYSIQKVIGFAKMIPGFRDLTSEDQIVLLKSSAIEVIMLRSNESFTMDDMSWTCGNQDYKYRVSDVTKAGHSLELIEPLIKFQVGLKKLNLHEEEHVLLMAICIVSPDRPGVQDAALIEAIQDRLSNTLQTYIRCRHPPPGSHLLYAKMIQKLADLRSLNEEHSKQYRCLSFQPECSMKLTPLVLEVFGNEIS
Sequence of Bile acid receptor (Homo sapiens) (Q96RI1 whole entry, looked up): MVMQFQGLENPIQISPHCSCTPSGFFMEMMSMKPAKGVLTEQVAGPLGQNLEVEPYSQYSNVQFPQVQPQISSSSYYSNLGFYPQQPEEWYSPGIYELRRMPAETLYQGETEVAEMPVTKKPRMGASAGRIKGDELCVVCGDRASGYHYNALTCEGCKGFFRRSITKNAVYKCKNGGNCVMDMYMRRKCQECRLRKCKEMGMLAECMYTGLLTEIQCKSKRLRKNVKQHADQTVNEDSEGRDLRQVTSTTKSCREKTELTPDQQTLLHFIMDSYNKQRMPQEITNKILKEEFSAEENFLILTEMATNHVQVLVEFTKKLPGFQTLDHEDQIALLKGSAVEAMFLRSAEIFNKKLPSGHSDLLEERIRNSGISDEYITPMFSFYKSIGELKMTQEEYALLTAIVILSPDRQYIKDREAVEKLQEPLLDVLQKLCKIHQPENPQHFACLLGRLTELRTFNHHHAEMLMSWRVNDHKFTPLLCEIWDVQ

CCCCC1C(=O)NC(=O)N(C2CCCCC2)C1=O (configuration not stated)
not listed: [16] | [17] | [18] | [19] | [20]
inactive: all other assays above

NNCCO
not listed: [6] | [8] | [10] | [14] | [17] | [18] | [19] | [20]
inactive: all other assays above

CC(C)(C#N)C(C)(C)C#N
not listed: [5] | [8] | [12] | [13] | [14] | [15] | [20]
inactive: all other assays above

O=C(Cl)OCCOCCOC(=O)Cl
inactive: [1] | [2] | [3] | [4] | [16] | [6] | [17] | [12] | [13]

Clc1ccccc1
not listed: [4] | [6] | [8] | [9] | [11] | [14] | [19] | [20]
inactive: all other assays above

C[C@H](N)[C@H](O)c1ccc(O)c(O)c1
not listed: [5] | [6] | [8] | [9] | [11] | [13] | [14] | [20]
inactive: all other assays above

Nc1ccccc1C(=O)OCCc1ccccc1
active: [1] 30.6 µM
not listed: [5] | [9] | [11] | [12] | [18] | [19] | [20]
inactive: all other assays above

C=CC(=O)OCC
not listed: [4] | [8] | [13] | [14] | [20]
inactive: all other assays above

CC(O)CN1CCN(CC(=O)[O-])CCN(CC(=O)[O-])CCN(CC(=O)[O-])CC1.[Gd+3] (configuration not stated)
not listed: [5] | [6] | [20]
inactive: all other assays above

CCOP(=S)(OCC)Oc1ccc(S(C)=O)cc1 (configuration not stated)
active: [1] 10.9 µM
not listed: [4] | [5] | [6] | [9] | [11] | [16]
inactive: all other assays above

CCOP(=S)(OCC)SCSc1cc(Cl)ccc1Cl
not listed: [9] | [11] | [14] | [17] | [20]
inactive: all other assays above

N#CC(C#N)=Cc1ccc(O)c(O)c1
not listed: [4] | [5] | [9] | [11] | [12] | [13]
inactive: all other assays above

c1ccc2c(c1)sc1ccccc12
not listed: [4] | [5] | [14] | [16]
inactive: all other assays above
